In PubChem BioAssay (NCI):
About 83,000 compounds went through this panel and 20% of them were active in at least one assay; those are over-represented in the sample as a whole.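 Negative percent growth values reflect cell death: -40 means 40% of the cells present at the start died, and -100 means all died.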 Calls of active or inactive are those of the source. The calls were made as follows: active = growth percent below 10; inactive = the rest.

Columns and labels:
Assay in all cases: NCI-60 one-dose screen, 48 h (100 = growth as untreated, 0 = no growth, -100 = all killed)
SK-MEL-2 melanoma = conditions: 10 µM unless noted
EKVX NSCLC = conditions: 10 µM unless noted
SN12C renal = conditions: 10 µM unless noted
UO-31 renal = conditions: 10 µM unless noted
TK-10 renal = conditions: 10 µM unless noted
ACHN renal = conditions: 10 µM unless noted
CAKI-1 renal = conditions: 10 µM
MOLT-4 leukemia = conditions: 10 µM unless noted
SR leukemia = conditions: 10 µM unless noted
RPMI-8226 leukemia = conditions: 10 µM unless noted
OVCAR-5 ovarian = conditions: 10 µM unless noted
OVCAR-4 ovarian = conditions: 10 µM unless noted
SK-OV-3 ovarian = conditions: 10 µM unless noted
OVCAR-3 ovarian = conditions: 10 µM unless noted
HS 578T breast = conditions: 10 µM unless noted
NCI/ADR-RES ovarian = conditions: 10 µM unless noted
IGROV1 ovarian = conditions: 10 µM unless noted
CCRF-CEM leukemia = conditions: 10 µM unless noted
OVCAR-8 ovarian = conditions: 10 µM unless noted
A498 renal = conditions: 10 µM unless noted

Measured: growth

COc1cccc(/C=C/C(=O)c2ccc(NC(=O)COc3cccc4cccnc34)cc2)c1
inactive: SK-MEL-2 melanoma 100% | EKVX NSCLC 93.2% | SN12C renal 95.4% | UO-31 renal 82.8% | TK-10 renal 109% | ACHN renal 101% | CAKI-1 renal 92.1% | MOLT-4 leukemia 88.9% | SR leukemia 74.6% | RPMI-8226 leukemia 73.4% | OVCAR-5 ovarian 103% | OVCAR-4 ovarian 101% | SK-OV-3 ovarian 104% | OVCAR-3 ovarian 102% | HS 578T breast 100% | NCI/ADR-RES ovarian 90.8%

c1ccc(-c2n(Cc3ccc4ccccc4c3)c3c4ccccc4c4ccccc4c3[n+]2Cc2ccc3ccccc3c2)cc1
active: SK-MEL-2 melanoma -68.3% | EKVX NSCLC -90.2% | SN12C renal -83.7% | UO-31 renal -88% | TK-10 renal -76.6% | ACHN renal -93.3% | CAKI-1 renal -92.5% | MOLT-4 leukemia -56% | SR leukemia -44.4% | RPMI-8226 leukemia -35.1% | OVCAR-5 ovarian -90.3% | OVCAR-4 ovarian -73.4% | SK-OV-3 ovarian -84.5% | IGROV1 ovarian -74.7% | OVCAR-3 ovarian -90.8% | HS 578T breast -42.9% | NCI/ADR-RES ovarian -4.33%

COC(=O)[C@@]1(C)CC[C@]2(C)CC[C@]3(C)C(=CC(=O)[C@@H]4[C@@]5(C)Cc6c(n(CC#CCN7CCN(C)CC7)c7ccccc67)C(C)(C)[C@@H]5CC[C@]43C)[C@@H]2C1
inactive: SK-MEL-2 melanoma 101% | EKVX NSCLC 92.4% | SN12C renal 73.5% | UO-31 renal 65.7% | TK-10 renal 119% | ACHN renal 89.4% | CAKI-1 renal 64.7% | CCRF-CEM leukemia 48% | MOLT-4 leukemia 16.9% | RPMI-8226 leukemia 69.5% | OVCAR-8 ovarian 93.8% | OVCAR-5 ovarian 86.7% | SK-OV-3 ovarian 122% | IGROV1 ovarian 89% | HS 578T breast 88.1% | NCI/ADR-RES ovarian 86.5%

C=C(C)[C@@H]1CC[C@]2(C(=O)NCCCN(CCC#N)CCC#N)CC[C@]3(C)[C@H](CC[C@@H]4[C@@]5(C)CCC(=O)C(C)(C)[C@@H]5CC[C@]43C)[C@@H]12
inactive: SK-MEL-2 melanoma 102% | EKVX NSCLC 104% | SN12C renal 94.3% | UO-31 renal 95.1% | TK-10 renal 101% | ACHN renal 99.9% | CAKI-1 renal 75% | MOLT-4 leukemia 88.1% | SR leukemia 95.7% | RPMI-8226 leukemia 103% | OVCAR-8 ovarian 105% | OVCAR-5 ovarian 103% | OVCAR-4 ovarian 105% | SK-OV-3 ovarian 104% | IGROV1 ovarian 112% | OVCAR-3 ovarian 118% | HS 578T breast 105% | NCI/ADR-RES ovarian 102%

N#C/C(=C\c1ccc(Cl)cc1Cl)C(N)=O
inactive: SK-MEL-2 melanoma 106% | EKVX NSCLC 105% | SN12C renal 98.3% | UO-31 renal 94.4% | TK-10 renal 102% | ACHN renal 101% | CAKI-1 renal 90.8% | MOLT-4 leukemia 109% | SR leukemia 80.5% | RPMI-8226 leukemia 111% | OVCAR-8 ovarian 106% | OVCAR-5 ovarian 99.7% | OVCAR-4 ovarian 107% | SK-OV-3 ovarian 107% | IGROV1 ovarian 102% | HS 578T breast 99% | NCI/ADR-RES ovarian 107%

CCN1C/C(=N\S(=O)(=O)c2ccccc2)N(CC)C1=S
inactive: SK-MEL-2 melanoma 104% | EKVX NSCLC 99% | SN12C renal 98.1% | UO-31 renal 89.9% | TK-10 renal 100% | ACHN renal 102% | CAKI-1 renal 95.3% | MOLT-4 leukemia 101% | SR leukemia 101% | OVCAR-8 ovarian 99.7% | OVCAR-5 ovarian 103% | OVCAR-4 ovarian 106% | SK-OV-3 ovarian 118% | IGROV1 ovarian 107% | OVCAR-3 ovarian 119% | HS 578T breast 105% | NCI/ADR-RES ovarian 99.8%

COc1c([C@@H](CC(C)C)OC(C)=O)ccc2c1C(=O)OCc1cc(C)cc(O)c1O2
inactive: SK-MEL-2 melanoma 22.2% | EKVX NSCLC 37.6% | SN12C renal 27.8% | UO-31 renal 32.3% | TK-10 renal 33.6% | ACHN renal 16.1% | A498 renal 61.5% | CCRF-CEM leukemia 31.4% | MOLT-4 leukemia 21.3% | SR leukemia 19.1% | RPMI-8226 leukemia 27.6% | OVCAR-8 ovarian 21.2% | OVCAR-5 ovarian 69.4% | OVCAR-4 ovarian 25.9% | SK-OV-3 ovarian 24.3% | IGROV1 ovarian 44% | OVCAR-3 ovarian 43% | HS 578T breast 45.9% | NCI/ADR-RES ovarian 12.6%

Nc1cc(F)ccc1NC(=O)c1ccc(NC(=O)C/C=C/c2cccnc2)cn1
active: SK-MEL-2 melanoma 9.74% | UO-31 renal 5.53% | A498 renal -13.2% | RPMI-8226 leukemia -3.11%
inactive: EKVX NSCLC 49.7% | SN12C renal 20.1% | TK-10 renal 22.3% | ACHN renal 31.3% | CCRF-CEM leukemia 15.1% | MOLT-4 leukemia 24.7% | SR leukemia 24.6% | OVCAR-8 ovarian 17.8% | OVCAR-5 ovarian 21.4% | OVCAR-4 ovarian 29.1% | SK-OV-3 ovarian 34.9% | IGROV1 ovarian 13.8% | OVCAR-3 ovarian 27.4% | HS 578T breast 21.1% | NCI/ADR-RES ovarian 20.4%

Cc1cc(C(=O)Nc2ccc(SC#N)cc2)c(C)o1
inactive: SK-MEL-2 melanoma 110% | EKVX NSCLC 90.4% | SN12C renal 70.6% | UO-31 renal 49.3% | TK-10 renal 101% | ACHN renal 100% | CAKI-1 renal 81.7% | MOLT-4 leukemia 29.7% | RPMI-8226 leukemia 83.1% | OVCAR-8 ovarian 98.3% | OVCAR-5 ovarian 115% | OVCAR-4 ovarian 104% | SK-OV-3 ovarian 111% | IGROV1 ovarian 88.9% | HS 578T breast 112% | NCI/ADR-RES ovarian 100%
active: SR leukemia 5.44%

COc1ccc(S(=O)(=O)NCCCNc2nccc(-n3cnc4ccccc43)n2)cc1
inactive: SK-MEL-2 melanoma 103% | EKVX NSCLC 84.4% | SN12C renal 92.4% | UO-31 renal 67.2% | TK-10 renal 103% | ACHN renal 88.2% | A498 renal 81.9% | CCRF-CEM leukemia 91.4% | MOLT-4 leukemia 77% | SR leukemia 77.6% | RPMI-8226 leukemia 78.6% | OVCAR-8 ovarian 93.7% | OVCAR-5 ovarian 99.6% | OVCAR-4 ovarian 77.4% | SK-OV-3 ovarian 96.2% | IGROV1 ovarian 91.4% | OVCAR-3 ovarian 105% | HS 578T breast 84.8% | NCI/ADR-RES ovarian 105%

CCOC(=O)C1=C(C)Nc2nc3ccccc3n2C1c1cccc(Br)c1 (stereo unspecified)
inactive: SK-MEL-2 melanoma 89.9% | EKVX NSCLC 80.2% | SN12C renal 95.1% | UO-31 renal 73.7% | TK-10 renal 113% | ACHN renal 88.9% | CAKI-1 renal 54.5% | MOLT-4 leukemia 69.3% | SR leukemia 25.4% | OVCAR-5 ovarian 97.1% | OVCAR-4 ovarian 88.9% | SK-OV-3 ovarian 93.6% | IGROV1 ovarian 77.4% | OVCAR-3 ovarian 40.3% | HS 578T breast 79.1% | NCI/ADR-RES ovarian 59%

CS(=O)(=O)c1ccc(-c2nn(-c3ccccc3)cc2/C=C/C(=O)c2ccc(Br)cc2)cc1
inactive: SK-MEL-2 melanoma 103% | EKVX NSCLC 87.5% | SN12C renal 88.1% | UO-31 renal 79.6% | TK-10 renal 107% | ACHN renal 94% | A498 renal 84.1% | CCRF-CEM leukemia 41.8% | MOLT-4 leukemia 60.6% | SR leukemia 59.6% | RPMI-8226 leukemia 32.8% | OVCAR-8 ovarian 93.6% | OVCAR-5 ovarian 101% | OVCAR-4 ovarian 90.6% | SK-OV-3 ovarian 107% | IGROV1 ovarian 95% | OVCAR-3 ovarian 70.3% | HS 578T breast 117% | NCI/ADR-RES ovarian 85.2%

NS(=O)(=O)c1ccc(-n2cc(CC=O)nn2)cc1
inactive: SK-MEL-2 melanoma 109% | EKVX NSCLC 99.2% | SN12C renal 106% | UO-31 renal 87.7% | TK-10 renal 98.5% | ACHN renal 107% | A498 renal 96% | CCRF-CEM leukemia 110% | MOLT-4 leukemia 103% | SR leukemia 101% | RPMI-8226 leukemia 109% | OVCAR-8 ovarian 106% | OVCAR-5 ovarian 104% | OVCAR-4 ovarian 101% | SK-OV-3 ovarian 112% | IGROV1 ovarian 102% | OVCAR-3 ovarian 109% | HS 578T breast 104% | NCI/ADR-RES ovarian 104%

COc1cc(C2=NN(C(C)=O)C(c3ccc(N4CCOCC4)cc3)C2)cc(OC)c1OC (stereo unspecified)
inactive: SK-MEL-2 melanoma 97% | EKVX NSCLC 101% | SN12C renal 98.3% | UO-31 renal 84% | TK-10 renal 108% | ACHN renal 99.6% | CAKI-1 renal 94.7% | CCRF-CEM leukemia 97.3% | MOLT-4 leukemia 106% | SR leukemia 108% | OVCAR-8 ovarian 101% | OVCAR-5 ovarian 103% | OVCAR-4 ovarian 107% | SK-OV-3 ovarian 97.4% | IGROV1 ovarian 98.5% | OVCAR-3 ovarian 120% | HS 578T breast 108% | NCI/ADR-RES ovarian 99.5%

O=C(Nc1cccc(Cl)c1)Nc1nc2ccc([N+](=O)[O-])cc2s1
active: SK-MEL-2 melanoma -24.1% | SN12C renal 4.02% | UO-31 renal 7.26% | TK-10 renal -2.79% | ACHN renal 5.59% | CAKI-1 renal 3.38% | MOLT-4 leukemia 2.36% | SR leukemia 2.1% | RPMI-8226 leukemia 3.45% | OVCAR-8 ovarian 7.34% | OVCAR-4 ovarian 4.33% | SK-OV-3 ovarian -1.18% | OVCAR-3 ovarian 9.51% | HS 578T breast -5.35% | NCI/ADR-RES ovarian 2.96%
inactive: EKVX NSCLC 10% | OVCAR-5 ovarian 26.5% | IGROV1 ovarian 14.8%

Cc1nn(-c2ccccc2)c2nc(CCl)[nH]c(=O)c12
active: UO-31 renal -86.3%
inactive: SK-MEL-2 melanoma 105% | EKVX NSCLC 99.2% | SN12C renal 95.7% | TK-10 renal 63.3% | ACHN renal 90.3% | CAKI-1 renal 99.6% | MOLT-4 leukemia 79.6% | SR leukemia 39.8% | OVCAR-8 ovarian 102% | OVCAR-5 ovarian 112% | OVCAR-4 ovarian 110% | SK-OV-3 ovarian 122% | IGROV1 ovarian 97.4% | OVCAR-3 ovarian 90.9% | HS 578T breast 120% | NCI/ADR-RES ovarian 105%

C/C=C/[C@@H]1C=C[C@@H]2C[C@H](C)CC[C@H]2[C@]1(C)/C(O)=C1/C(=O)[C@H](CO)N(C)C1=O
active: NCI/ADR-RES ovarian 6.87%
inactive: SK-MEL-2 melanoma 79.2% | EKVX NSCLC 55.6% | SN12C renal 45.8% | UO-31 renal 56.2% | TK-10 renal 67.7% | ACHN renal 73.7% | A498 renal 43.5% | CCRF-CEM leukemia 40.4% | MOLT-4 leukemia 60.6% | SR leukemia 59.2% | RPMI-8226 leukemia 36.5% | OVCAR-8 ovarian 43.4% | OVCAR-5 ovarian 118% | OVCAR-4 ovarian 70.5% | SK-OV-3 ovarian 75% | IGROV1 ovarian 57.3% | OVCAR-3 ovarian 49.1% | HS 578T breast 67.9%
